Source: PubChem BioAssay (NCATS)
Records with an inconclusive call do not appear. Entries that show only a call come without a potency. Active and inactive are the calls of the source. Calls follow the shape of the dose curve; as a rule, active = well fitted inhibition curve with a large enough effect; inconclusive = small, poorly fitted or top-dose-only effect; inactive = no such curve, though single readings can be large or run the other way.

assay: Primary fluorescence-based thiol-reactive (MSTI) qHTS assay for identification of artifact compounds. (AID 1845221); settings: MSTI thiol-reactivity probe, 1 h; series mostly up to 53.8 µM; also: nearly all actives have a fitted effect of over 65% in size
Method in brief: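 Compounds were incubated 1 h at room temperature in the dark with the MSTI probe (4 uM) in PBS pH 7.4, 2% DMSO. Signals were normalized between Acetyl-MSTI and MSTI.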
Potency is read from the fitted curve at half-maximal effect.

| SMILES | Potency | activity change, negative = thiol reactive |
| --- | --- | --- |
| COc1ccccc1Oc1ccc(N(Cc2cccnc2)S(=O)(=O)CC(F)(F)F)cc1 | inactive | – |
| C=CC(C)(O)CC/C=C(\C)C(=O)OC1C(O)C(CO)OC(OC(=O)C23CCC(C)(C)CC2C2=CCC4C5(C)CCC(OC6OC(COC7OCC(OC(C)=O)C(O)C7OC7OC(COC(C)=O)C(O)C(O)C7O)C(O)C(O)C6O)C(C)(C)C5CCC4(C)C2(C)C(O)C3O)C1OC1OCC(OC2OCC(O)C(OC3OCC(O)C(O)C3O)C2O)C(O)C1O (centres undefined) | – | 213% [at 6.41 µM] (inactive) |
| O=C(CO)[C@@H](O)[C@H](O[C@@H]1O[C@H](CO)[C@H](O)[C@H](O)[C@H]1O)[C@H](O)CO | inactive | – |
| C/C1=C\CCC(C)CCO[C@@H]2O[C@H](CO[C@@H]3OC[C@H](O)[C@H](O)[C@H]3OC1=O)[C@@H](O)[C@H](O)[C@H]2O (some centres undefined) | 8.22 µM (active) | – |
| Cc1csc(NC(=O)c2ccc(COc3cccc(Cl)c3)o2)n1 | inactive | – |
| COC(=O)C[C@H]1C(C)(C)[C@H](OC(C)=O)C2CC3=C4CC(=O)O[C@@H](c5ccoc5)[C@]4(C)CCC3[C@@]1(C)C2=O (some centres undefined) | inactive | – |
| CC(=O)O[C@]1(C(C)=O)CC[C@H]2[C@@H]3C[C@H](C)C4=CC(=O)C=C[C@]4(C)[C@@]3(F)[C@@H](O)C[C@@]21C | inactive | – |
| CCCC1(c2ccccc2)NC(=O)N(CC(=O)N(C)Cc2c(F)cccc2Cl)C1=O (centres undefined) | inactive | – |
| C=CC(C)(O)CC[C@H]1C(=C)CCC2[C@](C)(C(=O)O)CCC[C@@]21C (some centres undefined) | inactive | – |
| C=CC(C)(O)C(O)CC1C(C)(O)C(O)C(O)C2C(C)(C)CCCC21C (centres undefined) | inactive | – |
| C[C@@H]1C[C@@H](O)[C@@]23CO[C@@H](O)[C@@H]2CCC[C@@H]3[C@@]12C[C@@H](c1ccoc1)OC2=O | inactive | – |
| OC[C@H]1O[C@@H](OC(CCCCc2ccc(O)cc2)CCc2ccc(O)cc2)[C@H](O)[C@@H](O)[C@@H]1O (some centres undefined) | inactive | – |
| Cc1cc(Nc2ncc3cc(-c4c(Cl)cccc4Cl)c(=O)n(C)c3n2)ccc1F | inactive | – |
| CC1(C(=O)O)CCCC2(C)C3=CCC4CC3(CCC12)CC4CO (centres undefined) | inactive | – |
| C[C@H](O)[C@H](O)/C=C/c1cccc(O)c1CO | inactive | – |
| CC1(C)C2CC=C(COC3OC(COC4OCC(O)(CO)C4O)C(O)C(O)C3O)C1C2 (centres undefined) | inactive | – |
| C=CC(C)(C)C12C=C(OC)C(=O)N3C(C(C)C)C(=O)NC31N(OC)c1ccccc12 (centres undefined) | inactive | – |
| [N-]=[N+]=N[C@]1(CO)O[C@@H](n2ccc(=O)[nH]c2=O)[C@@H](O)[C@@H]1O | inactive | – |
| COC(=O)C[C@H]1C(C)(C)[C@H](OC(=O)C(C)C)[C@@]2(O)C(=O)[C@]1(C)C1CC[C@]3(C)C(CC(=O)O[C@H]3c3ccoc3)[C@]13O[C@@H]32 (some centres undefined) | inactive | – |
| CC(C)[C@H]1CC[C@@]2(O)COC(=O)[C@H]2[C@@H]1/C=C(\CO)C(=O)O | inactive | – |
| CS(=O)(=O)N(CC(=O)NCC1CC1)c1cc(C(F)(F)F)ccc1Cl | inactive | – |
| CC(=O)O[C@@H]1[C@@H](OC(=O)/C=C/c2ccccc2)[C@@H](OC(C)=O)[C@H](O[C@H]2[C@@H]3C=CO[C@@H](O[C@@H]4O[C@H](CO)[C@@H](O)[C@H](O)[C@H]4O)[C@@H]3[C@@]3(CO)O[C@@H]23)O[C@H]1C | inactive | – |
| CC1(C)[C@@H](O)CC[C@]2(C)[C@H]3CC=C4[C@@H]5C[C@](C)(C(=O)O)CC[C@]5(C)CC[C@@]4(C)[C@]3(C)CC[C@@H]12 | inactive | – |
| NCc1ccc(Nc2ncc(F)c(Nc3ccccc3)n2)cc1 | inactive | – |
| CC(=O)O[C@@H]1[C@@H](O)[C@H](C)O[C@@H](O[C@H]2[C@@H]3C=CO[C@@H](O[C@@H]4O[C@H](CO)[C@@H](O)[C@H](O)[C@H]4O)[C@@H]3[C@@]3(CO)O[C@@H]23)[C@@H]1OC(=O)/C=C/c1ccccc1 | inactive | – |
| COc1c(C)c(OCC(O)C(C)(C)O)cc2c1COC2=O (centres undefined) | inactive | – |
| C[C@@H]1O[C@@H](O[C@H]2[C@H](O[C@H]3[C@H](O[C@H]4CC[C@@]5(C)C(CC[C@]6(C)C5CC=C5[C@@H]7CC(C)(C)C[C@@H](O)[C@]7(C)CC[C@]56C)[C@@]4(C)CO)O[C@H](C(=O)O)[C@@H](O)[C@@H]3O)OC[C@H](O)[C@@H]2O)[C@H](O)[C@H](O)[C@H]1O (some centres undefined) | – | 129% [at 11.5 µM] (inactive) |
| CCOc1ccc(S(=O)(=O)n2c(C)nc3ccccc32)cc1 | inactive | – |
| Cc1ccc(NC(=O)C(=O)NC2CC(C)(C)NC(C)(C)C2)cc1 | inactive | – |
